# PubChem BioAssay (EPA / NIEHS)
# Results filed as inconclusive are left out. The source made the active and inactive calls. Rule for the calls: active = hit-call score of the fitted dose curve at least 0.9, where 1 is the maximum; inconclusive = response in the unintended direction; inactive = score below 0.9.
# Target: Androgen receptor (Homo sapiens) (UniProt P10275)
# Test: ATG_AR_TRANS: Attagene TRANS-FACTORIAL HepG2 Assay for human Androgen Receptor (AR) (AID 2282973)
# Details: HepG2 Attagene TRANS-FACTORIAL AR reporter transcription
# Method in brief: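 Chimeric nuclear receptor–Gal4 activity was assessed in human HepG2 hepatocytes after 24 h chemical dosing. Induced reporter mRNA was detected via labelled RT-PCR fragments on capillary electrophoresis, and gain of signal was analysed against DMSO.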
# Androgen receptor (Homo sapiens), sequence (P10275 whole entry, looked up): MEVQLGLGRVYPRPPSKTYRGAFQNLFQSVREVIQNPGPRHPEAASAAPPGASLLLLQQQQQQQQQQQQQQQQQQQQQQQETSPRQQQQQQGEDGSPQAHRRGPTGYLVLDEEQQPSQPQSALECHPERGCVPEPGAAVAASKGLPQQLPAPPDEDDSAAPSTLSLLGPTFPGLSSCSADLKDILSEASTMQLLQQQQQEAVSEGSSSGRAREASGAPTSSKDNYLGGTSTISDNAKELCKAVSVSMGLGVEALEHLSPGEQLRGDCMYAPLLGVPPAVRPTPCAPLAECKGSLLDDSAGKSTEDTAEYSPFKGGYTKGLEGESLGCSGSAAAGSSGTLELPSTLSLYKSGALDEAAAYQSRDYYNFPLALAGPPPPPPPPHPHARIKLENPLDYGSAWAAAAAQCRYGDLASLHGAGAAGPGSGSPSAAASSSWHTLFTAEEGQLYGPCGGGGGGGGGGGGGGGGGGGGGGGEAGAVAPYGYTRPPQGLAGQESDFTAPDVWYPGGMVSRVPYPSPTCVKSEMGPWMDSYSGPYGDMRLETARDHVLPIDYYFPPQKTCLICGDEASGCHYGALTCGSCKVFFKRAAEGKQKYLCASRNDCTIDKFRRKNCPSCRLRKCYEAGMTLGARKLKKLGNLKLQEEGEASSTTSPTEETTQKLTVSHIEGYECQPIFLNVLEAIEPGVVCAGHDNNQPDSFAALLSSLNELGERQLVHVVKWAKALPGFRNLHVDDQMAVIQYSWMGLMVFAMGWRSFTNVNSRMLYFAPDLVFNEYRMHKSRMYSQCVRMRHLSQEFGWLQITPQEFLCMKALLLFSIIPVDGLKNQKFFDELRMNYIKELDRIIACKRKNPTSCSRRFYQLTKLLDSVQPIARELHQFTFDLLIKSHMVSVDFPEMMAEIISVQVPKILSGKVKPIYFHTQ
row,Structure (SMILES),outcome
1,Cc1ccc(C2OC[C@@H]3OC(c4ccc(C)cc4)O[C@H]([C@H](O)CO)[C@@H]3O2)cc1 (stereo not given in full),inactive
2,COc1cc(C(C)C)ccc1C,inactive
3,NCC(F)(F)C(F)(F)C(F)(F)C(F)(F)C(F)(F)C(F)(F)C(F)(F)C(F)(F)F,inactive
4,CCC(=O)C1CC(C(C)C)CC=C1C (stereo not given),inactive
5,O=S(=O)(O)C(F)(F)C(F)(F)C(F)(F)C(F)(F)C(F)(F)C(F)(F)C(F)(F)C(F)(F)C(F)(F)C(F)(F)F,inactive
6,CCCC(=O)c1cc(O)c(O)cc1O,inactive
7,O=C(c1ccccc1)c1ccc(Cl)cc1,inactive
8,Cc1cccc(C)n1,inactive
9,CCc1ccc(C(c2ccc(CC)cc2)C(Cl)Cl)cc1,inactive
10,C=C(C)C(=O)OCCOC(=O)C(=C)C,inactive
11,CCC(O)CO (stereo not given),inactive
12,C=COC(=O)C(C)(C)CCCCCC,inactive
13,CCOc1cccc(-n2cc(C(=O)N3CCN(c4cc(C(=O)O)c5ccccc5c4)CC3)nc2-c2ccc(C)cc2)c1,inactive
14,N#CCCOCCC#N,inactive
15,COCC(C)N (stereo not given),inactive
16,Nc1ccc(N)c2c1C(=O)c1ccccc1C2=O,inactive
17,Cc1ccc(S(=O)(=O)Oc2ccc(N=Nc3ccc(-c4ccc(N=Nc5c(O)ccc6cc(S(=O)(=O)O)cc(S(=O)(=O)O)c56)c(C)c4)cc3C)cc2)cc1,inactive
18,CC(C)CCCC(C)CCO (stereo not given),inactive
19,FC(F)(F)C(F)(F)C(F)(F)C(F)(F)C(F)(F)C(F)(F)CC1CO1 (stereo not given),inactive
20,C=CC(C)(C)O,inactive

row,Structure (SMILES),outcome
1,FC(F)(F)C(F)(F)C(F)(F)C(F)(F)C(F)(F)C(F)(F)CC[Si](Cl)(Cl)Cl,inactive
2,COC(=O)c1cccc(C)c1S(=O)(=O)NC(=O)Nc1nc(OCC(F)(F)F)nc(N(C)C)n1,inactive
3,C[Si](O[Si](C)(C)C)O[Si](C)(C)C,inactive
4,CCCCCCCCCC(C)=O,inactive
5,O=C(NO)c1ccccc1,inactive
6,O=C1OCc2ccccc21,inactive
7,c1ccc(Sc2ccccc2)cc1,inactive
8,CC(=O)c1ccc(S(=O)(=O)NC(=O)NC2CCCCC2)cc1,inactive
9,CC(C)CCOCc1ccccc1,inactive
10,CC(=O)N(C)C,inactive
11,CC(C)(C)c1cc(CCC(=O)NCCCCCCNC(=O)CCc2cc(C(C)(C)C)c(O)c(C(C)(C)C)c2)cc(C(C)(C)C)c1O,inactive
12,C[C@H]1C[C@@H]2[C@H]([C@@H](O)C[C@@]3(C)[C@H]2CC[C@]3(O)C(=O)CO)[C@@]2(C)C=CC(=O)C=C12,inactive
13,CC(=O)CC(C)(C)O,inactive
14,O=S(=O)(c1ccc(OCc2ccccc2)cc1)c1ccccc1O,inactive
15,FC(F)(F)C(F)(F)C(F)(F)C(F)(F)C(F)(F)C(F)(F)C(F)(F)Br,inactive
16,CC1(C)[C@H](C=C(Cl)Cl)[C@H]1C(=O)OCc1cccc(Oc2ccccc2)c1,inactive
17,CCCCCCCCCCCCC[N+](C)(C)Cc1ccccc1,inactive
18,COCCOCCC[Si](C)(O[Si](C)(C)C)O[Si](C)(C)C,inactive
19,FC(F)(F)C(F)(F)C(F)(F)C(F)(F)C(F)(F)C(F)(F)C(F)(F)C(F)(F)F,inactive
20,CCCCCCOC(=O)C(C)CC (stereo not given),inactive
